IL1B NFkB pot = enhances IL-1B driven NFkB nuclear translocation. HUVEC IL-1B NFkB p65 nuclear translocation imaging. 94,000 compounds, 0.3% hits. activation, % at 2 µM;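 active = activation above 40%, about the mean plus 3 SD, also judged a hit on visual image review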;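 note: percent activation is computed from the nuclear over cytoplasmic p65 intensity ratio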
IL1B cytotox = toxic to HUVEC cells under IL-1B stimulation; HUVEC cell count loss, Hoechst imaging, IL-1B stimulated; cell count reduction, % at 2 µM; 94,000 compounds, 0.41% hits;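 active = cell count reduction more than 3 SD above the screen-wide mean, cut at about 70% in these data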;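 note: normalized per plate to untreated control cells as the no-loss baseline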
PLAP act = activators of human placental alkaline phosphatase | P05187 | purified PLAP enzyme, luminescent substrate read-out; active compounds read high | activation fold at 20 µM | 96,000 compounds, 1.2% hits | AID 696; in the data active = activation fold above about 2
IL1B NFkB inh = blocks IL-1B driven NFkB nuclear translocation in HUVEC cells. 94,000 compounds, 0.43% hits. HUVEC IL-1B NFkB p65 nuclear translocation imaging. inhibition, % at 2 µM;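 active = inhibition above about 30% together with a positive call from visual inspection of the well image, limit read from the data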;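 note: nuclear over cytoplasmic p65 intensity ratio measured by imaging; 0% = IL-1B stimulated DMSO wells and 100% = unstimulated DMSO wells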
TNAP act mid DEA = activates human TNAP at intermediate phosphate acceptor concentration; activation factor at 20 µM; 64,000 tested, under 10 active; purified TNAP, CDP-star luminescence, 100 mM DEA, 30 min; active compounds read high; scale: 0 levamisole-inhibited, 1 vehicle-only enzyme; P05186;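 active = activation factor of at least 2 at 20 µM, relative to controls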
Target sequence (P05186 whole entry, looked up): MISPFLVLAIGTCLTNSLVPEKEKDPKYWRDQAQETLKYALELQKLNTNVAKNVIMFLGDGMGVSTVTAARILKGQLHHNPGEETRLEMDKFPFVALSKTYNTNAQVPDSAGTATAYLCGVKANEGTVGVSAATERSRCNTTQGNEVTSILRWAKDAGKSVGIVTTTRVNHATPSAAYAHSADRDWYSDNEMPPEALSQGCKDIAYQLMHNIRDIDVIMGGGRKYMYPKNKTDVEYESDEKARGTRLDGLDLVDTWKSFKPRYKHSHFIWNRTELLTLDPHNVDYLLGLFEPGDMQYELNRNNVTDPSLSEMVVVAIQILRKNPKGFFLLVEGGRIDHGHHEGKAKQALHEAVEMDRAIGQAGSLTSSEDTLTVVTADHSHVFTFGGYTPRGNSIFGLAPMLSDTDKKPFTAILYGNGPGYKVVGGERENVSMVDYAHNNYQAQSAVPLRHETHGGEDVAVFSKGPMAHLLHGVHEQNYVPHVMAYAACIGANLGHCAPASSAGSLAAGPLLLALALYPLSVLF
Numbers without * were called inactive; u = inconclusive; x = not tested or not shown. Compounds with a hit are over-represented: about 2.1% of the library has one in this group of screens.

SMILES	IL1B NFkB pot	IL1B cytotox	PLAP act	IL1B NFkB inh	TNAP act mid DEA
COc1cc(C(=O)NNC(=O)NC2CCCCC2)cc(OC)c1OC	-3.4	-24.6	0.9	3.4	x
CCOc1ccc(OCC)c(NC(=O)c2ccc(CNc3c(N4CCOCC4)c(=O)c3=O)cc2)c1	69.8*	-2.7	1.4	-69.8	0.9
COc1ccc(C(=O)Nc2cc(C(F)(F)F)ccc2Cl)cc1OC	3.1	10.1	0.8	-3.1	x
NC(=O)C1(N2CCCCC2)CCN(C(=O)c2cccs2)CC1	40.0*	7.6	0.8	-40.0	1
Cc1cc(C)cc(N(C(=O)c2sc(C)nc2C)C(C(=O)NCc2ccco2)c2ccccc2)c1 (configuration not stated)	3.0	-7.8	1.5	-3.0	x
COCCN(C(=O)Cc1cccs1)C(C(=O)NCc1ccc(OC)cc1)c1ccc(C(C)C)cc1 (configuration not stated)	x	x	2.6*	x	x
COc1ccc(C2=NOC(C(=O)NCCCN3CCOCC3)C2)cc1 (configuration not stated)	46.8*	5.3	0.8	-46.8	0.9
CCCOc1ccc2oc(=O)c3c(c2c1)CCCN3C(=O)CN(C)Cc1ccccc1	13.6	-24.6	1.3	-13.6	0.9
Cn1c(-c2c(N)n(CCc3ccccc3)c3nc4ccccc4nc23)nc2ccccc21	-7.9	8.3	2.1*	7.9	x
Cc1ccccc1NC(=O)NCCCN1CCN(c2ccccc2)CC1	x	x	2.8*	x	x
CCCCN(CC)CCNC(=O)C1c2cc(OC)c(OC)cc2C(=O)N2CCc3ccccc3C12 (configuration not stated)	-5.1	-18.4	2*	5.1	1.2
CON1C(=O)C(=O)N(OC)C(C)(C)C1C (configuration not stated)	-10.7	7.9	0.8	10.7	x
CC1CC(C)(C)N2C(=O)C3(Nc4ccccc4S3)c3cccc1c32 (configuration not stated)	-4.0	14.2	1.1	4.0	x
COc1ccc2cc(CN(CC3CCCO3)S(=O)(=O)c3ccccc3Cl)c(=O)[nH]c2c1 (configuration not stated)	8.8	-80.9	2*	-8.8	x
Cc1cc2c3c(c1)C1(SCC(=O)N1c1ccc(F)cc1)C(=O)N3C(C)(C)CC2C (configuration not stated)	-33.9	-12.2	1.7	33.9*	x
O=C(CSc1ncn[nH]1)c1ccco1	-9.0	-9.8	x	9.0	0.9
O=C(Nc1ccc(Cl)cc1F)c1ccc(COc2c(F)c(F)c(F)c(F)c2F)o1	-8.2	-3.7	1	8.2	0.9
CCCCNC(=S)Nc1ccccc1F	-5.5	89.6*	0.9	5.5	x
Cc1ccc2oc3nc(C)c(C(=O)Nc4cccc(C(F)(F)F)c4)cc3c(=O)c2c1	-10.2	-9.5	0.8	10.2	x
COc1ccc(/C=N/NC(=O)c2ccc3ccccc3c2)cc1OS(=O)(=O)c1ccc(NC(C)=O)cc1	-7.6	7.7	1.1	7.6	x
O=c1cc(-c2ccccc2)[nH][nH]1	-2.8	-0.6	x	2.8	x
CC1CCN(c2c(NCc3ccc(C(=O)N4CCc5ccccc54)cc3)c(=O)c2=O)CC1	117.7*	-3.4	1	-117.7	x
CCCCN(CC)CCCNC(=O)C1c2ccccc2C(=O)N(C)C1c1cn(C)c2ccccc12 (configuration not stated)	19.6	-2.6	2*	-19.6	x
CC1CCN(CCc2nc3cc(NC(=O)NC4CCCCC4)ccc3n2C)CC1	4.7	-29.1	2*	-4.7	x
O=C(NCc1ccccc1)c1n[nH]nc1-c1ccccc1O	x	x	2.9*	x	1
SMILES	IL1B NFkB pot	IL1B cytotox	PLAP act	IL1B NFkB inh	TNAP act mid DEA
CCN(CC)S(=O)(=O)c1ccc2c(c1)C(=NO)c1cc(S(=O)(=O)N(CC)CC)ccc1-2	9.2	-45.3	x	-9.2	x
CCOC(=O)C1=C(Cc2ccc(F)cc2)C(=O)c2ccccc2C1=O	58.7*	0.6	0.9	-58.7	x
Cc1ccc(C)c(/C(O)=C2/C(=O)C(=O)N(CCN3CCOCC3)C2c2ccc(C)o2)c1 (configuration not stated)	107.4*	-6.5	1.1	-107.4	0.9
CCc1nnc(NC(=O)CN2CCN(c3ccc(Cl)cc3)CC2)s1	u	-27.3	x	-45.2	x
O=C(CCC(=O)N(CC(=O)NC1CCCC1)C1CCCC1)Nc1ccccn1	127.4*	6.1	1.6	-127.4	0.9
O=C(NCCCN1CCN(c2ccccc2)CC1)Nc1ccccc1C(F)(F)F	16.3	12.7	1.7	-16.3	0.9
CCCC(C)NC1=NCCCCC1 (configuration not stated)	-12.0	-20.7	1	12.0	x
Cc1ccc(NC(=O)c2cc(NC(=O)CCC(=O)O)ccc2N2CCCCC2)cc1	-4.6	92.2*	1.1	4.6	x
O=C(c1noc2c1CCCCC2)N1CCN(C(c2ccccc2)c2ccccc2)CC1	x	x	x	x	0.9
CCOC(=O)CN1C(=O)C(CC)Oc2ccccc21 (configuration not stated)	-5.7	8.3	0.9	5.7	0.9
CCOC(=O)c1cc2c(=O)n3ccccc3nc2n(CCCOC)c1=NC(=O)c1cccnc1	44.4*	-0.4	x	-44.4	1.1
Cc1ccc(OCC(=O)NN=C2c3ccccc3-c3ccccc32)cc1	-1.8	-57.4	1.1	1.8	x
Cc1ccc(-c2cc(C(=O)N/N=C/c3ccco3)[nH]n2)cc1	2.2	13.0	2.2*	-2.2	x
O=C(CSc1ncn[nH]1)c1ccccc1	5.3	-1.6	2.2*	-5.3	0.9
Cc1[nH]nc2ncc(C(=O)c3ccccc3O)cc12	11.0	-24.0	2.1*	-11.0	1
CCO/C(=C/c1sc2ccc(OC)cc2[n+]1CCCS(=O)(=O)[O-])CC	-6.8	14.7	0.9	6.8	x
O=C(NCCCN1CCc2ccccc2C1)Nc1ccc(Br)cc1	x	x	2.3*	x	x
CC(=O)Nc1ccc(NC(=O)CSCCc2ccccn2)cc1	-48.6	-6.7	1.1	48.6*	x
Cc1cnn(CCC(=O)NNC(=S)Nc2ccc(F)cc2)c1	x	x	2.3*	x	x
Cc1cccc(N(C(=O)c2sc(C)nc2C)C(C(=O)NCc2ccco2)c2ccccc2)c1 (configuration not stated)	47.4*	2.3	1.5	-47.4	x
CC(C)(C)c1cc(/C=N/NC(=O)Cc2nc3ccccc3[nH]2)cc(C(C)(C)C)c1O	14.7	-5.2	2*	-14.7	x
Cc1cc(-c2ccco2)c(C#N)c2nc3ccccc3n12	x	x	1	x	1
O=C(O)C1CSC2(CCN(Cc3ccccc3)CC2)N1 (configuration not stated)	11.9	12.7	x	-11.9	x
CCc1cc(C)cc(OCCNC(=O)c2ncn[nH]2)c1	-7.2	-2.0	2*	7.2	1
Cc1cc(S(=O)(=O)Nc2ccc(F)cc2)c(C)s1	-11.6	89.2*	0.9	11.6	x
O=C(CSc1nnc(-c2ccccc2F)n1C1CCCCC1)N1CCCC1	12.8	-2.6	1.2	-12.8	0.9
O=C(NC(=S)Nc1cc([N+](=O)[O-])ccc1Cl)c1ccccc1	x	x	0.9	x	x
Cn1cc([N+](=O)[O-])c(C(=O)Nc2nc(-c3ccc(Cl)cc3)cs2)n1	-77.3	-9.6	1	77.3*	x
CCOc1ccc(C(=O)NCC2CCCO2)cc1 (configuration not stated)	56.0*	-25.3	0.8	-56.0	0.9
